Results from the supplement of paper PMC6992640.
± gives the standard deviation of the averaged measurements.

Columns and labels:
Test in all cases: cell viability (% of vehicle); higher = less cytotoxic
HCI01 [1] = cells of a triple-negative basal-like breast cancer xenograft; details: 1 µM; 72 h
UCD52 [2] = cells of a triple-negative basal-like breast cancer xenograft; details: 1 µM; 72 h
WHIM2 [3] = cells of a triple-negative basal-like breast cancer xenograft; details: 1 µM; 72 h
WHIM30 [4] = cells of a triple-negative basal-like breast cancer xenograft; details: 1 µM; 72 h
HCI01 [5] = details: 10 µM; 72 h
HCI03 = cells of an ER-positive luminal breast cancer xenograft; details: 10 µM; 72 h
HCI09 = cells of a triple-negative luminal androgen receptor type breast cancer xenograft; details: 10 µM; 72 h
HCI11 = cells of an ER-positive luminal breast cancer xenograft; details: 10 µM; 72 h
HCI13 = cells of an ER-positive luminal breast cancer xenograft; details: 10 µM; 72 h
HCI16 = cells of a triple-negative basal-like breast cancer xenograft; details: 10 µM; 72 h
UCD52 [6] = details: 10 µM; 72 h
WHIM2 [7] = details: 10 µM; 72 h
WHIM30 [8] = details: 10 µM; 72 h

Row | SMILES | cell viability (HCI01 [1]) | cell viability (UCD52 [2]) | cell viability (WHIM2 [3]) | cell viability (WHIM30 [4]) | cell viability (HCI01 [5]) | cell viability (HCI03) | cell viability (HCI09) | cell viability (HCI11) | cell viability (HCI13) | cell viability (HCI16) | cell viability (UCD52 [6]) | cell viability (WHIM2 [7]) | cell viability (WHIM30 [8])
1 | CO[C@H]1C[C@@H]2CC[C@@H](C)[C@@](O)(O2)C(=O)C(=O)N2CCCC[C@H]2C(=O)O[C@H]([C@H](C)C[C@@H]2CC[C@@H](OC(=O)C(C)(CO)CO)[C@H](OC)C2)CC(=O)[C@H](C)/C=C(\C)[C@@H](O)[C@@H](OC)C(=O)[C@H](C)C[C@H](C)/C=C/C=C/C=C/1C [Temsirolimus] | 76.2 | 55.1 | 80 | 74.2 | 31.8 ± 1.4 | 57.5 | 26.7 ± 8.6 | 54.3 | 24.6 ± 11 | 45.2 | 23.1 ± 2.3 | 42.4 ± 15 | 30.5 ± 1.6
2 | CC(C)c1nc(CN(C)C(=O)NC(C(=O)NC(Cc2ccccc2)CC(O)C(Cc2ccccc2)NC(=O)OCc2cncs2)C(C)C)cs1 (stereo unspecified) [Ritonavir] | 88.2 | 82.1 | 88.4 | 91.1 | 72 ± 3.7 | 98 | 48.2 ± 0.57 | 83.6 | 57.8 ± 3.3 | 96.1 | 41.5 ± 0.54 | 62.6 ± 2.7 | 82 ± 16
3 | CCOC(=O)C1=C(COCCN)NC(C)=C(C(=O)OC)C1c1ccccc1Cl (stereo unspecified) [Amlodipine] | 103 | 93.7 | 101 | 90.2 | 70.6 ± 31 | 86.4 | 50.5 ± 42 | 100 | 32.2 ± 4.1 | 69.9 | 27.6 ± 4 | 31.9 ± 10 | 73.4 ± 12
4 | COc1ccc(C[C@H](N)C(=O)N[C@@H]2[C@H](O)[C@H](n3cnc4c(N(C)C)ncnc43)O[C@@H]2CO)cc1.Cl.Cl [Puromycin dihydrochloride] | 93.8 | 22.3 | 86.9 | 76.8 | 28.6 ± 2.4 | 58.6 | 26.89 ± 0.082 | 33.4 | 51.1 ± 14 | 52 | 34.5 ± 0.59 | 42 ± 4.2 | 33.3 ± 2.3
5 | Cl.Nc1ccn(C2OC(CO)C(O)C2O)c(=O)n1 (stereo unspecified) [Cytarabine hydrochloride] | 71.5 | 114 | 86.3 | 90.1 | 75.2 ± 11 | 105 | 122 ± 36 | 147 | 61.5 ± 3.5 | 73.9 | 105 ± 5.7 | 58 ± 8.3 | 81.1 ± 11
6 | CN1CCN(CCCN2c3ccccc3Sc3ccc(C(F)(F)F)cc32)CC1.Cl.Cl [Trifluoperazine 2HCl] | 95.7 | 82.1 | 102 | 84.9 | 42.8 ± 8.5 | 57.4 | 30.2 ± 8 | 82.1 | 42.2 ± 2 | 54.1 | 33.8 ± 2.4 | 43.3 ± 3.1 | 97.8 ± 6.6
7 | CSc1ccc2c(c1)N(CCC1CCCCN1C)c1ccccc1S2.Cl (stereo unspecified) [Thioridazine HCl] | 87 | 82.5 | 92.4 | 84.7 | 44.9 ± 9.3 | 52.1 | 26.4 ± 1.2 | 88.4 | 55.6 ± 3.4 | 41.4 | 36.8 ± 0.53 | 42.2 ± 10 | 61.9 ± 3.6
8 | CCCSc1nc(NC2CC2c2ccc(F)c(F)c2)c2nnn(C3CC(OCCO)C(O)C3O)c2n1 (stereo unspecified) [Ticagrelor] | 97.8 | 91 | 89.7 | 75.5 | 41.1 ± 38 | 122 | 47.6 ± 30 | 80.5 | 46.1 ± 3.6 | 80 | 64.95 ± 0.47 | 41.2 ± 12 | 97.7 ± 5.2
9 | C=CC(=O)Nc1cc(Nc2nccc(-c3cn(C)c4ccccc34)n2)c(OC)cc1N(C)CCN(C)C | 57.6 | 63 | 52.7 | 61.8 | 41.7 ± 1 | 39.9 | 50.4 ± 36 | 61.3 | 51.7 ± 3.8 | 60.7 | 30.1 ± 0.95 | 44.5 ± 7.7 | 41.7 ± 1.9
10 | CCCCCCCCCCCC1=C(O)C(=O)C=C(O)C1=O [Embelin] | 92.8 | 86.8 | 93.5 | 85.6 | 75.6 ± 18 | 97.1 | 22.8 ± 1.3 | 54.1 | 86.3 ± 2.1 | 92.7 | 72.3 ± 5.4 | 77.1 ± 2.9 | 70.1 ± 13
11 | CC(C)COc1ccc(CNC(=O)N(Cc2ccc(F)cc2)C2CCN(C)CC2)cc1 [Pimavanserin] | 93.5 | 83.6 | 103 | 88 | 98.1 ± 1.5 | 111 | 56.7 ± 18 | 81 | 171 ± 10 | 87.3 | 46.4 ± 3.1 | 43.7 ± 2.7 | 83.5 ± 3.7
12 | CC(=O)c1cc2c(o1)C(=O)c1ccccc1C2=O [Napabucasin] | 30.1 | 29.6 | 50.3 | 33.9 | 54.9 ± 23 | 54.2 | 29.1 ± 9.1 | 21.8 | 46.9 ± 9.2 | 58.7 | 40.3 ± 7.5 | 72.4 ± 12 | 45.1 ± 7.3
13 | CNCCC(Oc1ccc(C(F)(F)F)cc1)c1ccccc1.Cl (stereo unspecified) [Fluoxetine HCl] | 91.1 | 75.6 | 99.1 | 84.1 | 98.1 ± 5 | 98.4 | 84.6 ± 29 | 75.2 | 104 ± 12 | 58.6 | 47.8 ± 1.9 | 44.9 ± 6 | 65.9 ± 10
14 | CC[C@H](C)[C@H]1O[C@]2(CC[C@@H]1C)C[C@@H]1C[C@@H](C/C=C(\C)[C@@H](O[C@H]3C[C@H](OC)[C@@H](O[C@H]4C[C@H](OC)[C@@H](O)[C@H](C)O4)[C@H](C)O3)[C@@H](C)/C=C/C=C3\CO[C@@H]4[C@H](O)C(C)=C[C@@H](C(=O)O1)[C@]34O)O2 [Ivermectin] | 90.6 | 57.6 | 86.6 | 73.3 | 38.3 ± 8 | 81.2 | 20 ± 3.4 | 81 | 37.6 ± 8.1 | 82.9 | 76.3 ± 3 | 40.5 ± 7.1 | 36.2 ± 3
15 | COc1cc2ncnc(Nc3ccc(F)c(Cl)c3)c2cc1NC(=O)C=CCN1CCCCC1 | 70.8 | 40 | 43.9 | 54.6 | 34.5 ± 3.5 | 49.8 | 22.3 ± 1.4 | 57 | 24.6 ± 15 | 55.1 | 29.7 ± 2.9 | 43.9 ± 9.3 | 47.4 ± 1.6
16 | CC[C@@]1(O)C(=O)OCc2c1cc1n(c2=O)Cc2cc3c(CN(C)C)c(O)ccc3nc2-1 [Topotecan] | 65.9 | 101 | 56.5 | 37.4 | 42.8 ± 6.2 | 128 | 28.1 ± 0.98 | 44.4 | 49.1 ± 5.8 | 73 | 42.4 ± 0.96 | 44.5 ± 3.2 | 83.2 ± 6.8
17 | CN(C)c1ccc(C(=C2C=CC(=[N+](C)C)C=C2)c2ccc(N(C)C)cc2)cc1.[Cl-] [Crystal Violet] | 74.7 | 61.1 | 51.2 | 40.8 | 28.8 ± 4.1 | 48.9 | 26.9 ± 4.8 | 28.1 | 24.73 ± 0.16 | 56.7 | 29.6 ± 3.3 | 46.7 ± 15 | 36.8 ± 2.2
18 | Cc1ccc(C(=O)N(CCCN)C(c2nc3cc(Cl)ccc3c(=O)n2Cc2ccccc2)C(C)C)cc1 (stereo unspecified) | 98.7 | 47.7 | 62.5 | 78 | 34.6 ± 0.75 | 41.2 | 22.4 ± 2.7 | 56.8 | 38.3 ± 4 | 45.5 | 122 ± 8.3 | 34.8 ± 0.98 | 39.8 ± 4
19 | Br.Cc1ccc(Sc2ccccc2N2CCNCC2)c(C)c1 | 113 | 71.2 | 102 | 80.6 | 28 ± 3 | 44.4 | 17.5 ± 4 | 76.7 | 39.1 ± 6.4 | 35.3 | 23.6 ± 4.2 | 33.9 ± 14 | 26.9 ± 4.6
20 | CN(C)CC=CC(=O)Nc1cc2c(Nc3ccc(F)c(Cl)c3)ncnc2cc1OC1CCOC1 (stereo unspecified) [Afatinib (BIBW2992)] | 71.3 | 27.2 | 50.9 | 49.6 | 25.61 ± 0.24 | 47.7 | 15.1 ± 1.8 | 73.5 | 43.4 ± 1.5 | 55.4 | 18.7 ± 0.37 | 34.6 ± 2.6 | 44.3 ± 6.3
21 | [O-]n1ccccc1=S.[O-]n1ccccc1=S.[Zn+2] [Zinc Pyrithione] | 52 | 67.2 | 70.2 | 65.3 | 16 ± 11 | 45.1 | 29.6 ± 26 | 24.8 | 144 ± 130 | 43.1 | 25.6 ± 1.7 | 33 ± 8.9 | 45.5 ± 4.8
22 | O=C(NN=Cc1ccc([N+](=O)[O-])o1)c1ccc(O)cc1 [Nifuroxazide] | 78.8 | 91.1 | 95.3 | 77.5 | 63.5 ± 47 | 128 | 37 ± 17 | 82 | 62.8 ± 15 | 91.7 | 62.2 ± 28 | 94.9 ± 15 | 79.2 ± 5.8
23 | Cl.Cl.O=C1c2c(O)ccc(O)c2C(=O)c2c(NCCNCCO)ccc(NCCNCCO)c21 [Mitoxantrone HCl] | 105 | 36.2 | 27.3 | 37.2 | 55.3 ± 38 | 111 | 25.9 ± 0.83 | 55.7 | 73.4 ± 11 | 117 | 27.5 ± 0.38 | 41.3 ± 18 | 65.4 ± 12
24 | COC(=O)C12CCC(C)(C)CC1C1C(=O)C=C3C4(C)C=C(C#N)C(=O)C(C)(C)C4CCC3(C)C1(C)CC2 (stereo unspecified) [Bardoxolone methyl] | 145 | 60.9 | 59.9 | 65.3 | 28.5 ± 3.9 | 33.9 | 23.1 ± 1.8 | 23.2 | 31.5 ± 3 | 30.4 | 24.6 ± 1 | 34.2 ± 5.5 | 26.8 ± 1.1
25 | CC1CC(=O)NN=C1c1ccc(NN=C(C#N)C#N)cc1 (stereo unspecified) [Levosimendan] | 89.2 | 95.2 | 114 | 96.7 | 50.6 ± 31 | 183 | 51.9 ± 30 | 139 | 145 ± 28 | 82.2 | 51.1 ± 2.5 | 47.8 ± 9.7 | 86.7 ± 2.7
26 | CCOC(=O)C1=C(COCCN)NC(C)=C(C(=O)OC)C1c1ccccc1Cl.O=S(=O)(O)c1ccccc1 (stereo unspecified) [Amlodipine Besylate] | 93.3 | 97.5 | 107 | 88.5 | 94.062 ± 0.027 | 115 | 63.8 ± 45 | 110 | 97.8 ± 2.3 | 102 | 50 ± 3.2 | 37 ± 1.7 | 81.2 ± 8.3
27 | COc1ccc2cc1Oc1ccc(cc1)CC1c3c(cc4c(c3Oc3cc5c(cc3OC)CCN(C)C5C2)OCO4)CCN1C (stereo unspecified) [Cepharanthine] | 86.1 | 52.9 | 80.7 | 60.6 | 57.1 ± 12 | 64.3 | 26.6 ± 5.9 | 73.5 | 159 ± 37 | 170 | 36.2 ± 1.8 | 64.7 ± 8.1 | 94.3 ± 9.8
